From PubChem BioAssay
BoNT-F LC inh – BoNT/F light chain protease inhibitors, primary screen, biochemical, flow cytometry, MLPCN library. AID 588497, 2011. 360,000 compounds, 0.22% hits. Multiplex microsphere protease cleavage assay. inhibition, % at 10 µM; in the data active = inhibition above about 35%, passing the limit was not always enough; inconclusive = no clear call, values can overlap the other calls; note: plate controls were buffer without enzyme for full effect and enzyme alone for no effect
Vc quorum ag – inducers of Vibrio cholerae quorum light production without autoinducers, primary screen, BH1578 luxS cqsA deficient, single point | activation, % at 18.7 µM | 350,000 compounds, 0.16% hits | AID 588436, 2011 | V. cholerae BH1578 lux reporter, luminescence, 6 h; in the data active = activation mostly above about 9.7%, no sharp cut-off; inconclusive = no clear call, values can overlap the other calls; inactive = mostly below about 3.7%
Bead autofluor – compound fluorescence in toxin protease inhibitor counterscreen. compound autofluorescence counterscreen, microsphere flow cytometry; hits give high values. fluorescence intensity (concentration not given with the values). 360,000 compounds, 3.1% hits. AID 624483; in the data active = fluorescence intensity above about 16000; inconclusive = no clear call, values can overlap the other calls
Anthrax LF inh2 – Bacillus anthracis LF protease inhibitors, primary screen, biochemical, multiplex microsphere, MLPCN library; Lethal factor (Bacillus anthracis), P15917; 360,000 compounds, 0.12% hits; inhibition, % at 10 µM; multiplex microsphere protease cleavage assay; AID 588501, 2011; note: plate controls were buffer without enzyme for full effect and enzyme alone for no effect
Target sequence (P15917 whole entry, looked up): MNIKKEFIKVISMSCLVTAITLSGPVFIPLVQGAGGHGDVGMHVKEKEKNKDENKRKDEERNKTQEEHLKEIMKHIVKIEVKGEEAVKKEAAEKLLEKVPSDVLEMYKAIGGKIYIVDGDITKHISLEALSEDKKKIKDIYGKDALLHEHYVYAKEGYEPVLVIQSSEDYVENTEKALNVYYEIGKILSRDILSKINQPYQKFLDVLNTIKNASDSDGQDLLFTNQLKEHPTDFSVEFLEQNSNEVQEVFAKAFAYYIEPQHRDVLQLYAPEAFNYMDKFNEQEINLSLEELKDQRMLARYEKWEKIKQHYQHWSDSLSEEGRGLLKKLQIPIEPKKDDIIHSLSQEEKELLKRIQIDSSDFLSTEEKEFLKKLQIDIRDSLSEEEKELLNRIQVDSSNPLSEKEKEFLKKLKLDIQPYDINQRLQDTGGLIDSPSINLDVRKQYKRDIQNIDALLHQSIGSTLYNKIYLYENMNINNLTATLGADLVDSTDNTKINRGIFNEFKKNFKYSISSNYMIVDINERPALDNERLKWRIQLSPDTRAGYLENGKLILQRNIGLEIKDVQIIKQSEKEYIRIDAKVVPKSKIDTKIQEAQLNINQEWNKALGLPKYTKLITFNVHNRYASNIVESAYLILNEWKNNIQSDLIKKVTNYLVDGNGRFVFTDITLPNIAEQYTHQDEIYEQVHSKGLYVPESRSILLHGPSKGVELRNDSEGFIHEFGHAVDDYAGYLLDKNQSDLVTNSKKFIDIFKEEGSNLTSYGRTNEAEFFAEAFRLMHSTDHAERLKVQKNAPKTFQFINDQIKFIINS
BoNT A protease – BoNT/A light chain protease inhibitors, primary screen, biochemical, flow cytometry, MLPCN library | 360,000 compounds, 0.17% hits | multiplex microsphere protease substrate cleavage | Botulinum neurotoxin type A light chain protease (Clostridium botulinum A str. ATCC 3502) | inhibition, % at 10 µM; note: plate controls were buffer without enzyme for full effect and enzyme alone for no effect
An asterisk follows results filed as active; i = inactive; ? = inconclusive; nt = not tested or not shown. Hits are enriched below; roughly 3.5% of the tested compounds scored in any of these assays. Cut-off read from the data, not from the text of the source, unless noted: active = inhibition above about 30%; inconclusive = no clear call, values can overlap the other calls; inactive = below that.

SMILES	BoNT-F LC inh	Vc quorum ag	Bead autofluor	Anthrax LF inh2	BoNT A protease
O=C1CC(c2cccc(Cl)c2)C(n2cncn2)C(=O)C1C1NCCc2ccccc21 (stereo not drawn)	5.2	i	4641	1.4	0.1
Cc1ccc(S(=O)(=O)N2CCN(C(=O)c3cc4c(C)nn(-c5ccccc5C)c4s3)CC2)cc1	-10.4	-0.4	2572	1.7	-0.4
CCc1ccc2[nH]c(=O)c(C(c3nnnn3Cc3ccc(OC)cc3)N3CCOCC3)cc2c1 (stereo not drawn)	2.3	-0.2	16212*	-3.3	0.3
COCCNC(=O)CN(Cc1ccc(Cl)cc1)S(C)(=O)=O	0.5	-0.2	20349*	-0.5	1.1
CC1=C(C(=O)OC2CCCC2)C(c2ccc(C)o2)C2=C(CC(c3cccs3)CC2=O)N1 (stereo not drawn)	-2.9	-2.3	22029*	-5.3	-1.1
Cc1ccc(C)c(CN2C(=O)C3(OCCCO3)c3ccccc32)c1	-2.5	-0.3	23436*	-2.6	-1.4
O=C1CCC(C(=O)OCC(=O)Nc2ccc(SC(F)F)cc2)=NN1	-5.8	-0.2	3905	7.0	-0.4
Cc1ccc(SCCCCN2C(=O)NC(C)(C)C2=O)cc1	-6.4	-3.0	7224	0.7	-0.3
CN1CCN(c2nc3ccccn3c(=O)c2/C=C(\C#N)S(=O)(=O)c2ccc(Cl)cc2)CC1	-1.8	-0.7	5507	-6.8	0.1
OCCN(Cc1ccccc1)Cc1ccccc1Cl	-0.8	i	23592*	-2.8	?
CC(=O)Cc1nsc(NC(=O)c2ccc(-c3ccc(Cl)cc3Cl)o2)n1	-0.8	i	20376*	-5.7	0.1
CN(C)CCNc1ncnc2c1ncn2[C@H]1CN(Cc2ccc3c(c2)OCO3)C[C@@H](CO)O1	4.8	-0.7	2863	-9.5	0.3
O=C(CN1CCN(c2ccccn2)CC1)N1c2ccccc2CCc2ccccc21	-0.8	5.6	20825*	-2.7	-0.4
C/C(CC(=O)Nc1ccc2c(c1)OCO2)=N\NC(=O)OC(C)(C)C	42.2*	-0.2	4752	-0.1	5.0
CN1CCC(N(C)C(=O)/C(C#N)=C\c2ccc(OC(F)F)cc2)CC1	-4.6	nt	2812	0.6	0.2
O=C(CN1C(=O)C2(OCCCO2)c2ccccc21)NCc1ccccc1	-3.5	i	17108*	-3.9	-3.2
COc1ccc(CN2CCN(C)CC2)cc1OCc1ccccc1	0.7	-0.1	20197*	-0.1	1.7
O=C1CSC(=Nc2cc(Cl)ccc2Cl)N1	1.6	0.9	22505*	1.9	3.6
CC(C)Cn1nc(NC(=O)C(C)(C)C)c2cc3ccccc3nc21	-7.2	i	7060	4.1	-0.6
COC(=O)c1c(O)c2ccccc2[nH]c1=O	12.2	-5.3	19580*	3.5	7.6
CCN(CC(=O)Nc1c(F)cccc1F)C(=O)c1cccnc1Sc1ccccc1	2.6	5.6	?	-10.3	-4.4
Cc1ccccc1-c1nc(CN2CCCC(C(=O)NCCCN3CCOCC3)C2)c(C)o1 (stereo not drawn)	-0.1	i	24221*	0.4	-0.4
CCc1ccc(NC(=O)c2noc3c2CCCCC3)cc1	-4.3	0.9	10839	-1.9	1.2
CS(=O)(=O)NCCSCc1c(Cl)cccc1Cl	-2.1	-0.2	17037*	0.2	-1.8
Nc1nc(CCl)nc(N(c2ccccc2)c2ccccc2)n1	-0.5	i	5993	-3.0	-0.7
SMILES	BoNT-F LC inh	Vc quorum ag	Bead autofluor	Anthrax LF inh2	BoNT A protease
Cc1ccc(S(=O)(=O)NC(=NC2CCCCC2)c2ccc(Cl)cc2)cc1	-10.7	i	3776	9.1	-3.4
COC(=O)CC1=C(C(=O)OC)C2(C(=O)Nc3c(C)cccc32)C(C#N)=C(N)O1 (stereo not drawn)	1.5	2.9	20727*	-15.9	?
O=C(NCc1ccco1)c1ccccc1NS(=O)(=O)c1ccc(Br)s1	0.4	-2.0	22236*	-4.1	0.5
O=C1/C(=C\c2ccc(Cl)c(Cl)c2)N2CCC1CC2	?	i	3325	31.6*	-5.8
CCOc1cc(-c2noc(CCC(=O)NC3CCCCC3)n2)ccc1OC	-5.0	-0.5	3979	-12.4	-3.1
COc1ccccc1-c1noc2ncnc(Nc3cccc(C)c3C)c12	-7.2	-5.0	4386	-4.9	-1.1
CCCCn1nnc(NC(=O)COc2ccc(Cl)c(C)c2)n1	-6.3	i	17759*	-5.8	-5.9
CC(CC(=O)NC1CCCCC1)S(=O)(=O)c1ccc2c(c1)NC(=O)CO2 (stereo not drawn)	-1.3	-0.4	5695	1.0	0.2
COC(=O)c1ccc([C@@H]2C[C@H]3CN(Cc4cccnc4)C(=O)[C@]34CCCN24)cc1	-1.2	i	5405	0.8	0.3
O=C(COC(=O)c1ccc(Br)o1)Nc1nc2ccccc2s1	-2.9	i	16288*	-1.3	0.2
Cc1cc2c(c(SCC(=O)N(C)c3ccccc3)n1)C(=O)OC2	21.9	-2.0	4182	-2.1	0.9
COc1cccc(N2CC(C(=O)Oc3ccc4ccccc4c3)CC2=O)c1 (stereo not drawn)	-10.4	-0.3	10482	-21.4	-1.1
Cc1ccc(S(=O)(=O)n2cnc3ccccc32)cc1	1.9	7.1	16399*	-3.5	0.7
COc1ccccc1N(CN1CCCC1=O)C(=O)c1ccccc1F	2.4	-0.2	4143	-4.5	0.1
COCCN(CC(=O)Nc1ccccc1C(F)(F)F)C(=O)c1ccc(-n2cccn2)cc1	-4.9	-2.1	8548	5.8	-0.5
COc1ccccc1NC(=O)Cn1nc(C(F)(F)F)c2c1CCCC2	-3.0	i	25001*	1.5	-1.7
O=C(c1cc2cc(F)ccc2[nH]1)N1CCN(C(=O)c2ccco2)CC1	-5.5	i	5311	-2.5	-0.2
CCOc1ccc(C(C)=O)cc1CSc1nc2nc(C)cc(C)n2n1	0.2	-1.9	4597	-3.7	-0.9
Cc1ccc(C(=O)C[n+]2cccc3ccccc32)cc1	53.3*	-0.6	5828	15.9	10.9
COc1ccc(F)cc1S(=O)(=O)N1CC(C)CC(C)C1 (stereo not drawn)	-3.2	-0.2	20024*	-4.8	-0.6
Cc1cc(N2C(=O)C(O)=C(C(=O)c3cccs3)C2c2ccccc2)no1 (stereo not drawn)	-6.8	i	17508*	-2.1	-3.4
CCC(Sc1nc(C)cc(=O)[nH]1)C(=O)Nc1nc(-c2ccccc2)cs1 (stereo not drawn)	-2.9	-0.2	22493*	-1.6	-1.1
CCCCn1c(=O)c(C(=O)c2ccccc2)nc2ccccc21	-7.0	-2.0	21629*	-1.2	-6.7
COc1ccc(NC(=O)Nc2cc(C)ccc2OC(F)F)c(OC)c1	1.4	-5.6	22223*	-6.2	2.3
Cc1[nH]nc(-c2ccc(O)cc2O)c1Oc1ccccc1	-6.2	i	5481	0.3	-0.3
Nc1ncnc2nc(SCC(=O)N3CCN(c4ccccc4)CC3)[nH]c12	19.2	i	17350*	-11.9	?
CCOC(=O)C1=C(C)NC(SCC(N)=O)=C(C#N)C1c1cccs1 (stereo not drawn)	-0.8	i	3001	0.7	0.2
Cc1ccccc1OCC(=O)N(Cc1ccc(N(C)C)cc1)C1CCS(=O)(=O)C1 (stereo not drawn)	-3.7	1.8	23914*	1.7	-0.9
